# Bioassay records (PubChem)
# HCV inhibitor = qHTS Assay for Inhibitors of Hepatitis C Virus (HCV) | Huh7.5.1 HCVcc-Cre infection, luciferase reporter, 44 h | Potency, µM (top dose mostly 41.8 µM), without a hit: at the top dose activity change, negative = inhibition, most hits filed as inhibitors | hit rate 3.4% among 340,000 | AID 651820, 2012; also: potency is read from the fitted curve at half-maximal effect; % is scaled to controls: 0 for no effect and ±100 for the full control effect
#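 HCVcc-Cre virus at an moi near 0.5 was added right after compound to cells cultured 4 h from seeding (1,000 cells/well). Luciferase activity was determined 44 h later, 15 min after substrate addition at RT.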
# HCMV inh = qHTS Assay for inhibitors of the human cytomegalovirus (HCMV). HFF cells, HCMV-luciferase reporter, 72 h; hits give low values. activity change, negative = inhibition, % at 57.5 µM. hit rate 4.5% among 410,000; in the data active = activity change below about -60%; inconclusive = no clear call, values can overlap the other calls; inactive = above about -39%; also: % is scaled to controls: 0 for no effect and ±100 for the full control effect
#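 Screen run at 2 compound doses on HFFs infected with reporter HCMV, MOI 1 PFU/cell. Luciferase activity from cell lysates at 72 h post infection gave inhibition relative to buffer-only and Salinomycin wells.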
# Pf growth 96h = Primary qHTS for delayed death inhibitors of the malarial parasite plastid, 96 hour incubation; P. falciparum luciferase reporter growth, 96 h; hit rate 6.9% among 320,000; Potency, µM (highest dose often 28.7 µM), for the others: at the top dose activity change, negative = inhibition, most hits filed as inhibitors; also: potency is read from the fitted curve at half-maximal effect; % is scaled to controls: 0 for no effect and ±100 for the full control effect
#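 Two-generation exposure (96 h) targets delayed-death phenotype. Reporter parasites carrying integrated firefly luciferase, in red cells at 2% hematocrit and 0.05% parasitemia final, kept at 37 C, 5% CO2; luminescence loss indicates inhibition.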
# Pf growth 48h = Primary qHTS for delayed death inhibitors of the malarial parasite plastid, 48 hour incubation; P. falciparum luciferase growth in erythrocytes, 48 h; Potency, µM (top dose mostly 28.7 µM), for inactives: at the highest dose activity change, negative = inhibition, usual class: inhibitors; hit rate 5.9% among 310,000; AID 504832, 2011; also: potency is read from the fitted curve at half-maximal effect; % is scaled to controls: 0 for no effect and ±100 for the full control effect
#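 Cell-based growth assay: transgenic P. falciparum expressing firefly luciferase, cultured in red cells within RPMI 1640 containing 0.5% w/v Albumax, 24 mM bicarbonate and gentamycin. A drop in luciferase activity indicates inhibition.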
# Cycloheximide cs = Cycloheximide Counterscreen for Small Molecule Inhibitors of Shiga Toxin; max response, %; hit rate 12% among 300,000; cell reporter, cycloheximide protein synthesis inhibition counterscreen; in the data active = max response mostly above about 13%, no sharp cut-off; inactive = mostly below about 14%; also: read at 38.3 µM for the half of the compounds with a filed dose; 0% is about no effect
# Shiga inhibitor = A qHTS for Small Molecule Inhibitors of Shiga Toxin. Vero cells, Shiga toxin protein synthesis inhibition reporter. inhibition, % at 38.7 µM. hit rate 9.2% among 290,000. AID 2315, 2010; in the data active = inhibition mostly above about 28%, no sharp cut-off; inactive = mostly below about 43%; also: 0% is about no effect
# HCV confirm = qHTS Assay for Inhibitors of Hepatitis C Virus (HCV): Confirmation Assay for Cherry-picked Compounds; AID 720575, 2013; HCVcc-Cre infectious virus cell assay, luciferase, inhibition; hit rate 78% among 640; shares compounds with HCV inhibitor; Potency, µM (highest dose often 41.8 µM), inactives show top-dose activity, negative = inhibition, hits mostly inhibitors; also: potency is read from the fitted curve at half-maximal effect; nearly all actives have a fitted effect of over 80% in size
# HCV host tox = qHTS Assay for Inhibitors of Hepatitis C Virus (HCV): Cytotoxicity Counterscreen for Cherry-picked Compounds; shares compounds with HCV inhibitor; HCV host cell line cytotoxicity counterscreen; Potency, µM (titrated, usually from 41.8 µM), inactives show at the highest dose activity change, negative = cytotoxicity, actives largely listed as inhibitors; hit rate 22% among 640;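 also: potency is read from the fitted curve at half-maximal effect; 44 h compound exposure; % is scaled to controls: 0 for no effect and ±100 for the full control effect; nearly all actives have a fitted effect of over 55% in size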
# * = called active by the depositor; i = inactive; ? = inconclusive; . = not tested or not shown; ! = not active in a repeat; [ ] = remark or other dose. A selection: hits, their analogues and other compounds. The true share with any hit is near 21%. Unless noted, calls follow the shape of the dose curve; as a rule, active = well fitted curve in the direction sought with a large enough effect; inconclusive = small, poorly fitted or top-dose-only effect, or another doubt; inactive = no such curve, though single readings can be large; an effect the other way counts as inactive or inconclusive.
SMILES,HCV inhibitor,HCMV inh,Pf growth 96h,Pf growth 48h,Cycloheximide cs,Shiga inhibitor,HCV confirm,HCV host tox
C=CC(=O)O,.,.,-20%,-4%,.,.,.,.
O=C(Nc1ccc2c(c1)Cc1ccccc1-2)c1ccccc1F,-6%,36,.,.,.,.,.,.
COC(=O)[C@@H]1[C@@H](CO)[C@@H]2Cn3c(cccc3=O)[C@@H]2N1C(=O)c1cnccn1,.,23,.,.,.,.,.,.
Nc1ccc2c(c1)C(=O)c1ccc(Br)cc1-2,?,45,.,.,.,.,-20%,-10%
CN(C)S(=O)(=O)N1CCC(Oc2cccc(C(=O)NC3CCCCCC3)c2)CC1,2.8µM*,-90*,?,?,-2,17,4.4µM*,7.9µM*
COc1ccc(NC(=O)c2c(NCc3sccc3C)sc3c2CCCCC3)c(OC)c1,.,-7,.,.,.,.,.,.
c1coc(CNc2nc3nonc3nc2NCc2ccco2)c1,?,-72*,i,1%,4,-5,2.2µM*,-23%
COc1cc(C(=O)N/C(=C\c2cn(C)c3ccccc23)C(=O)NCCCn2ccnc2)cc(OC)c1OC,-5%,-8,?,-16%,-3,3,.,.
Cc1cc(N2CCN(C)CC2)nc2ccc(NC(=O)CCC(=O)NCCC(C)C)cc12,1%,-10,?,42%,13,20,.,.
NC(=S)c1cn(C2OC(CO)C(O)C2O)c2ncnc(N)c12 (stereo not given),0.28µM*,-99*,4.1µM*,1.3µM*,-2,-5,0.44µM*,0.44µM*
O=c1oc2ccccc2c(O)c1Cc1c(O)c2ccccc2oc1=O,.,.,-13%[12.8 µM],3%[12.8 µM],.,.,.,.
C[C@@H](CSc1ccc(Br)cc1)CN1CC[C@H](NC(=O)OCc2ccccc2)CCC1=O,4.5µM*,-25,.,.,.,.,14µM*,-63%
COc1cc2cc(C#N)c(SCC(=O)Nc3cc(C)on3)nc2cc1OC,5%,-22,1%,?,-4,-11,.,.
O=C(Nc1ccc(Cl)cc1)N[C@@H]1c2c(ccc3ccccc23)OC[C@@H]1CO,?,?,44%,44%,-2,7,?,?
Cc1oc2c(C)c3oc(=O)c(CC(=O)N4CCCCC4)c(C)c3cc2c1C,.,-35,.,.,.,.,.,.
Cc1cc(C)c(S(=O)(=O)Nc2ccc(-c3cn4ccccc4n3)cc2)c(C)c1,?,?,.,15µM*,15,15,22µM*,-14%
COc1ccc(OC)c(NC(=O)c2nnn(Cc3ccccc3C)c2N)c1,7.1µM*,0,?,12µM*,1,17,22µM*,43%
CC(C)(C)Nc1nc(N2CCCC2)nc(N2CCCC2)n1,?,-36,-14%,?,-2,15,.,.
Cc1ccc(C2=NCCn3c2c2ccc([N+](=O)[O-])cc2[n+]3[O-])cc1,?,17,?,?,.,.,22µM*,30%
O=C(O)C1CCN(C(=O)CCN2C(=O)S/C(=C\c3ccccc3)C2=O)CC1,23%,?,9%,11%,14,-5,.,.
Cc1cccc(NC(=O)CSc2nc3ccccc3c(=O)n2CC2CCCO2)c1 (stereo not given),-14%,-32,.,.,.,.,.,.
CCn1c(=O)c2cc(C(=O)Nc3ccccc3OC)sc2c2ccccc21,?,0,?,?,-3,-12,14µM*,-15%
C[C@H](CCC(=O)O)[C@H]1CC[C@@H]2[C@H]3[C@@H](C[C@@H](O)[C@]21C)[C@]1(C)CC[C@H](O)C[C@@H]1C[C@@H]3O,.,.,-17%,-13%,.,.,.,.
CC(=O)c1ccc(NC(=O)c2cc(C)no2)cc1,8%,15,7%,44%,17,14,.,.
CCC(=O)c1cc2c(cc1NC(=O)c1ccccc1)OCCO2,4µM*,5,46%,.,1,-2,4µM*,28%
SMILES,HCV inhibitor,HCMV inh,Pf growth 96h,Pf growth 48h,Cycloheximide cs,Shiga inhibitor,HCV confirm,HCV host tox
Cc1ccccc1Oc1nc(-c2ccccn2)nc2ccccc12,7.9µM*,-99*,0.93µM*,1.9µM*,39*,46*,11µM*,?
Cc1ccc([C@@H]2CC=C(C(=O)O)[C@H](c3ccc(Cl)cc3)N2S(=O)(=O)c2ccccc2C)cc1,46%,-17,.,.,.,.,.,.
CCN(CC)S(=O)(=O)c1ccc(N2CC(C(=O)NCCc3c[nH]c4ccccc34)CC2=O)cc1 (stereo not given),-23%,-19,?,?,.,.,.,.
CN1CCc2nc(SCC(=O)Nc3cccc(F)c3)c(C#N)c(-c3cccs3)c2C1,?,-1,10µM*,13µM*,37,53*,?,35%
CCOc1ccc(CCNS(=O)(=O)c2cnc[nH]2)cc1OCC,6.3µM*,-19,?,-24%,-4,-11,?,-9%
Cc1ccc(CN(Cc2ccccc2)C(=S)Nc2ccccc2C)o1,3.2µM*,55,?,?,1,-5,-24%,36%
CCOc1ccc(Nc2c(S(=O)(=O)c3ccc(Cl)cc3)cnc3ccc(OCC)cc23)cc1,.,-26,.,.,.,.,.,.
Cc1nc(-c2ccc(C(=O)Nc3cccc(Br)c3)cc2)cs1,4.5µM*,-68*,-9%,63%,33*,56*,2.8µM*,4µM*
CCc1ccc(NC(=O)CSc2nc3n[nH]c(C)c3c(=N)n2-c2cccc(OC)c2)cc1,7.1µM*,-38,?,?,-2,-3,14µM*,20%
Cc1ccc(NC2=C/C(=N\S(=O)(=O)c3cccs3)c3ccccc3C2=O)c(C)c1,5.6µM*,.,0.033µM*,0.093µM*,13*,7,2.5µM*,3.5µM*
CCN(CC)S(=O)(=O)c1ccc(Oc2ccc(S(=O)(=O)N(CC)CC)cc2)cc1,2.8µM*,19,12%,?,-3,-8,2.5µM*,2.8µM*
NC(N)=NC(N)=NCCc1ccccc1,3.2µM*!,-82*,?,-9%,0,-2,2.8µM*,?
CCOC(=O)c1cc2c(=O)n3ccccc3nc2n(Cc2ccco2)c1=NC(=O)c1ccc(OC)cc1OC,?,-27,?,?,-2,-13,?,30%
